{"source": "ChEMBL document CHEMBL3988442", "about": "“University of Dundee, Small-Polar-MMV Screening Library” (2021)", "note": "Out of some 48,000 compounds screened, about 13,000 (27%) showed an effect of 50% or more. Some of the results follow.", "data": [{"test_system": "Wolbachia pipientis", "assay": "Anti-Wolbachia Cell-Based Screen", "assay_type": "functional", "parameters": "scale not given: in the data most compounds retested in dose-response had high values", "settings": "5 µM", "units": {"Percent Effect": "%"}, "values": [{"smiles": "CNC(=O)N(Cc1c(F)cccc1F)C1CCCC1", "Percent Effect": -10.49}, {"smiles": "O=C(O)c1ccnc(-c2ccnc(N3CCC(F)(F)CC3)n2)c1", "Percent Effect": -4.386}, {"smiles": "Cn1cc(-c2csc(N3CCCCCC3)n2)cn1", "Percent Effect": -2.114}, {"smiles": "Cc1noc(C)c1CN(C)C(=O)C1CCN(S(N)(=O)=O)CC1", "Percent Effect": -4.387}, {"smiles": "Cc1cccc2c1nc1n2[C@@H](CNC(=O)c2ccccn2)COC1", "Percent Effect": -9.692}, {"smiles": "CCn1nc2c(cc1=O)CN(Cc1cc(C)on1)CC2", "Percent Effect": 0.747}, {"smiles": "CCS(=O)(=O)N1CCC(c2nnc(C(F)(F)F)o2)CC1", "Percent Effect": -1.552}, {"smiles": "CC1(NC(=O)CC2CCc3ccccc32)CCOCC1", "note": "(stereo not given)", "Percent Effect": -18.69}, {"smiles": "CC(C)CO[C@@H]1CC[C@H]2[C@H]1OCCN2S(=O)(=O)C1CC1", "Percent Effect": 103.9}, {"smiles": "COCC(O)CNc1cncc(Br)c1", "note": "(stereo not given)", "Percent Effect": -2.667}, {"smiles": "CCNC(=O)NC[C@H]1Cn2c(-c3ccccc3)cnc2CO1", "Percent Effect": -18.82}, {"smiles": "CCOCCCNC(=O)C1(C)CCC(=O)N1c1cc(OC)ccc1OC", "note": "(stereo not given)", "Percent Effect": 128.4}, {"smiles": "Cc1nc(COC[C@@]23CCC[C@@H]2CN(Cc2nccs2)C3)cs1.O=C(O)C(F)(F)F", "Percent Effect": 8.352}, {"smiles": "CCCc1cc(=O)[nH]c2nnc(SCC(=O)OCC)n12", "Percent Effect": 11}, {"smiles": "O=C(O)C(F)(F)F.O=C1COC2(CCN(c3ccccn3)CC2)CN1", "Percent Effect": -3.085}, {"smiles": "CS(=O)(=O)N1CCc2sc(C(=O)NCCc3ccccn3)cc21", "Percent Effect": 98.67}, {"smiles": "CC(C)c1ncc(CN2CCCC(CO)C2)cn1", "note": "(stereo not given)", "Percent Effect": -2.469}, {"smiles": "COCC(=O)N1CC[C@H]2OCC[C@@]2(c2nc(C)no2)C1", "Percent Effect": 6.759}, {"smiles": "Cc1ccc(C#N)c(N2CCC(c3nccn3CCN(C)C)CC2)n1", "Percent Effect": -3.51}, {"smiles": "CC(NC(=O)NCCCO)c1ccc2c(c1)OCCO2", "note": "(stereo not given)", "Percent Effect": 6.207}, {"smiles": "Cc1ncnc2c1CCN(C(=O)c1cccc(F)c1)CC2", "Percent Effect": -5.781}, {"smiles": "CC(C)(C)c1noc(-c2nc3c([nH]2)CCCNC3=O)n1", "Percent Effect": 2.046}, {"smiles": "CC(C)Cc1noc(CN2CCN(C(=O)c3cccs3)CC2)n1", "Percent Effect": -25.07}, {"smiles": "COCc1ncn2c1CN(S(=O)(=O)c1cccc(OC)c1)CC2", "Percent Effect": 5.522}, {"smiles": "COC(=O)c1cc2n(n1)CCCN(C(=O)Cc1c[nH]c3ccccc13)C2", "Percent Effect": -8.312}, {"smiles": "CC(C)c1nn(C)c(N(C)C)c1CNCc1cccnc1", "Percent Effect": 3.817}, {"smiles": "Cc1nnc(C(C)NCC2(c3c(F)cccc3F)CCCC2)o1", "note": "(stereo not given)", "Percent Effect": 5.955}, {"smiles": "CS(=O)(=O)N1CCN(C(=O)c2ccco2)[C@H]2CS(=O)(=O)C[C@H]21", "Percent Effect": -4.132}, {"smiles": "CCc1nccc(CN2CCC(CNC(=O)Nc3ccccc3)C2)n1", "note": "(stereo not given)", "Percent Effect": -10.66}, {"smiles": "CC(=O)N1CCN(c2ccc(Cl)nn2)C(=O)C1", "Percent Effect": 106.1}, {"smiles": "COc1ccccc1C1(CNc2snc(Cl)c2C#N)CCOCC1", "Percent Effect": -1.634}, {"smiles": "c1ncc(-c2cn(CCSc3cnn[nH]3)nn2)cn1", "Percent Effect": -12.65}, {"smiles": "CCN(CC)c1ncnc2c(C)nn(CC)c12", "Percent Effect": 92.35}, {"smiles": "O=C(NC1CCCCNC1=O)c1cc2ccccc2[nH]c1=O", "note": "(stereo not given)", "Percent Effect": 20.65}, {"smiles": "CN(C)S(=O)(=O)N1CCC2(COCc3cnc(-c4ccccc4)nc32)C1", "note": "(stereo not given)", "Percent Effect": 7.187}, {"smiles": "CC(C)N1[C@H](Cn2cccn2)C[C@@H]2CN(C3CCOCC3)CC[C@@H]21.O=C(O)C(F)(F)F.O=C(O)C(F)(F)F.O=C(O)C(F)(F)F", "Percent Effect": 7.148}, {"smiles": "Cc1oc(C)c(C(=O)NS(=O)(=O)c2ccc3c(c2)OCCO3)c1Br", "Percent Effect": 78.36}, {"smiles": "Cc1cnn(-c2cccc(N3CCN(c4cc(C)nc(C)n4)CC3)n2)c1", "Percent Effect": 4.719}, {"smiles": "O=C(c1cnccn1)N1CCCC(Cn2cc(C3CC3)nn2)C1", "note": "(stereo not given)", "Percent Effect": -22.35}, {"smiles": "N#CCCCS(=O)(=O)NC1(c2cccc(Br)c2)CC1", "Percent Effect": 115.6}, {"smiles": "CCS(=O)(=O)N(C)C1CCN(C(=O)c2cccc(Cl)c2)CC1", "Percent Effect": -7.301}, {"smiles": "CC(C)n1c(=O)c2sccc2n(CC(=O)Nc2ccccc2)c1=O", "Percent Effect": 126.1}, {"smiles": "COCCN(Cc1ccccc1)C(=O)c1csc(-c2nnc[nH]2)n1", "Percent Effect": 98.7}, {"smiles": "CCn1ccc2ccnc(CC3CN(C(=O)c4ccc(F)cc4)C3)c21", "Percent Effect": 128.6}, {"smiles": "Cc1cc(C)c(CNC(=O)N2CCCC2c2ccc(F)cc2)c(=O)[nH]1", "note": "(stereo not given)", "Percent Effect": 86.68}, {"smiles": "CN(C)C(=O)COC[C@@]12CCC[C@@H]1CN(C1CCC1)C2.O=C(O)C(F)(F)F", "Percent Effect": 4.654}, {"smiles": "CCC1=N[C@@]2(CC[C@@H]3CN(S(=O)(=O)CC)C[C@@H]32)C(=O)N1CC(C)C", "Percent Effect": -13.66}, {"smiles": "CC(C)N1CCC(Cc2cc(-c3cccc(C(=O)O)c3)ncn2)CC1", "Percent Effect": 121.9}, {"smiles": "CCOCCOc1ccc(S(=O)(=O)N2CCc3c(nc[nH]c3=O)C2)cc1", "Percent Effect": 99.77}, {"smiles": "Cn1cnnc1-c1cncc(NCc2cccc3c2OCO3)c1", "Percent Effect": -7.225}, {"smiles": "CC(NC(=O)Nc1nncs1)C(=O)NC1CCCC1", "note": "(stereo not given)", "Percent Effect": 12.84}, {"smiles": "CC(C)N(C)C(=O)CSCc1ccc(S(=O)(=O)N(C)C)o1", "Percent Effect": -4.323}, {"smiles": "COc1cccc(-c2noc(C3CCN(Cc4cn(C)nc4C)C3)n2)c1", "note": "(stereo not given)", "Percent Effect": -2.203}, {"smiles": "Cc1nccc([C@@H]2C[C@@H]3CCN(S(=O)(=O)C4CC4)C[C@H]3O2)n1", "Percent Effect": 103.3}, {"smiles": "Cc1ccsc1C(=O)N1CC2CC1(C(=O)NCc1ccco1)C2", "Percent Effect": -21.25}, {"smiles": "CCc1cnc(CN(C)C2CCN(Cc3nnc(C4CC4)n3C)C2)o1", "note": "(stereo not given)", "Percent Effect": 100.6}, {"smiles": "Cc1nccn1-c1cc(CNC(=O)C2CCC(=O)N2)ccn1", "note": "(stereo not given)", "Percent Effect": -0.872}, {"smiles": "CC(C)Oc1ncnc2c1CCN(Cc1ccoc1)CC2.O=C(O)C(F)(F)F", "Percent Effect": 3.383}, {"smiles": "Cc1cnc(C(=O)N2C[C@H]3CN(Cc4nccs4)C[C@H]3C2)cn1", "Percent Effect": 103.8}, {"smiles": "O=c1cc(Cn2ccnc2)nc2n1CCCN(CC1CCOCC1)C2", "Percent Effect": -2.581}, {"smiles": "Cc1n[nH]c(C)c1CCc1nc(C2CC2)n[nH]1", "Percent Effect": -13.82}, {"smiles": "CNc1ncc(CN(C)C(=O)c2cccc(CC3CCNCC3)c2)cn1", "Percent Effect": 3.587}, {"smiles": "CCn1c(C(=O)N2CCN(C(=O)NC(C)C)CC2)cc2ccccc21", "Percent Effect": -5.351}, {"smiles": "O=C(NCc1ccccn1)N(Cc1ccc(F)cc1F)C1CC1", "Percent Effect": -2.472}, {"smiles": "COc1ccc2c(ccn2CC(=O)Nc2n[nH]c(CC(C)C)n2)c1", "Percent Effect": 220.2}, {"smiles": "Cc1cc(-c2ccc(C(C)N3CCOCC3)cc2)cnc1N", "note": "(stereo not given)", "Percent Effect": 25.58}, {"smiles": "O=C(O)c1cccc(CN2CCCC(Cc3ccn[nH]3)C2)c1", "note": "(stereo not given)", "Percent Effect": 127.8}, {"smiles": "O=C(C1CCOCC1)N1CCN2C(=O)N(Cc3ccc(F)cc3)C[C@H]2C1", "Percent Effect": -6.376}, {"smiles": "CC(C)(NC(=O)Cc1ccccc1F)C(C)(C)C(=O)O", "Percent Effect": 10.54}, {"smiles": "Cc1cnccc1CN1CC[C@@](C)(O)[C@H](Oc2ccccc2)C1", "Percent Effect": -3.171}]}]}
